Several values for one entry are separate records, joined by “and”; a condition that tells them apart may be missing. Identical values can stand only once. Activity calls are given as the source filed them.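 The calls were made as follows, unless noted: active = normalized viability below 100% at a tested concentration; inactive = the rest.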
Legend:
[1] = signal quenchers or enhancers, Cy5 substrate/SSB – biochemical, NIH Clinical Collection, E. coli SSB, artefact control for HCV NS3 helicase inhibitor project (AID 743268; call rule not given here); details: Cy5-oligo bound E. coli SSB, fluorescence interference
[2] = test system: Hepatitis C virus NS3 helicase; assay: blockers of NS3h binding to DNA – biochemical, fluorescence polarization, NIH Clinical Collection, primary screen (AID 743270; call rule not given here); details: NS3 helicase binding to Cy5-dT15 DNA, stronger effect = higher value, concentration not given here
[3] = target: Single-stranded DNA-binding protein (Escherichia coli (strain K12)) (UniProt P0AGE0); assay: SSB-ssDNA binding inhibitors – biochemical, fluorescence polarization, NIH Clinical Collection, counter-screen for HCV NS3 helicase inhibitor project (AID 743271; in the data active = inhibition above about 28%); details: E. coli SSB-DNA binding, stronger effect = higher value, concentration not given here
[4] = compounds distorting NS3 helicase fluorescence signal – biochemical, NIH Clinical Collection, artefact control for HCV NS3 helicase inhibitor project (AID 743272; call rule not given here;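 also: HCV NS3 helicase with a Cy5 labelled single stranded DNA probe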); details: fluorescence interference counterscreen, HCV NS3 helicase assay; stronger effect = lower value
[5] = target: 6-phosphogluconate dehydrogenase, decarboxylating (Homo sapiens) (UniProt P52209); assay: inhibition of human phosphogluconate dehydrogenase – biochemical, recombinant enzyme, NADPH absorbance, primary screen (AID 1159550;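 active = at least 20% inhibition of 6-phosphogluconate dehydrogenase activity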); details: recombinant 6PGD, NADPH absorbance 341 nm; at 10 µM; stronger effect = higher value
[6] = modulation of C. elegans fzo-1 (AID 1259413; call rule not given here;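 also: fzo-1 mutant C. elegans worms in liquid wells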); details: C. elegans fzo-1 modulator screen, mean read-out; stronger effect = higher value
[7] = EMT-state selective cytotoxicity in co-culture – imaging, PC-3E GFP, TEM4-18 mCherry, primary screen (AID 1345086;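 active = compounds killing one labelled cell type while sparing the other, by normalised counts and ratio limits, not self-fluorescent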;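 as to all read-outs here: cells exposed to compound for 72 h before imaging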;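 as to red/green cell ratio (normalised): normalised mesenchymal count divided by normalised epithelial count so high means epithelial killing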); details: PC-3E GFP / TEM4-18 mCherry co-culture, imaging cell counts, at 1 µM; for red/green cell ratio (normalised): actives lie on both sides, counts scaled to control wells, 1 = unselective
[8] = drug combination growth inhibition, ovarian cancer – cell-based, oncology-focused library, rucaparib conditional, profiling panel (AID 1508598); details: patient-derived ovarian cancer cells, CellTiter-Glo viability, 144 h, stronger effect = lower value
[9] = target: Mitogen-activated protein kinase 7 (Homo sapiens) (UniProt Q13164); assay: Gal4-ERK5 driven luciferase induction – cell-based, HTS, primary screen (AID 1508626;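 active = luciferase signal above three times the same-plate solvent-only control wells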;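 also: luciferase driven by Gal4-ERK5 fusion binding five Gal4 sites before minimal TATA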); details: HeLa Gal4-ERK5 transactivation, 18 h, at 5 µM, stronger effect = higher value
[10] = galactose survival enhancers in mitochondrial complex I cybrids – cell-based, galactose medium, ATP luminescence, primary screen (AID 1645843;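 active = z-score of at least 1.8 in each of two replicates, scored against plate mean and spread of sample wells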;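 also: positive z means more ATP and so rescue of galactose-driven cybrid death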); details: complex I mutant cybrid cells, 72 h, stronger effect = higher value
[11] = test system: F380Y; assay: BK channel mutant inhibitors and activators – cell-based, U2OS BacMam, thallium flux, beta subunits, selectivity assay, profiling panel (AID 1259406;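 active = thallium flux through the channel raised or lowered by more than 3 SD from vehicle-only wells, actives on both sides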;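 also: initial slope of Thallos dye fluorescence rise after thallium is added; log ratio against the mean of 0.3% DMSO vehicle wells on the same plate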); details: U2OS BacMam BK variants, at 30 µM
[12] = test system: F380Y/beta1; assay: as above; details: U2OS BacMam BK variants, at 30 µM
[13] = test system: F380Y/beta2Delta; assay: as above; details: U2OS BacMam BK variants, at 30 µM
[14] = target: Calcium-activated potassium channel subunit alpha-1 (Homo sapiens) + Leucine-rich repeat-containing protein 26 (Homo sapiens) (UniProt Q12791+Q2I0M4); assay: as above; details: U2OS BacMam BK variants, F380Y/Slo1WT/gamma1, at 30 µM
[15] = test system: R275C; assay: as above; details: U2OS BacMam BK variants, at 30 µM
[16] = test system: R275C/beta1; assay: as above; details: U2OS BacMam BK variants, at 30 µM
[17] = test system: R275C/beta2Delta; assay: as above; details: U2OS BacMam BK variants, at 30 µM
[18] = P. berghei load reduction in hepatocytes – cell-based, HepG2, luciferase luminescence, HepG2 viability, primary screen (AID 624349; in the data active = parasite load remaining mostly below about 12%, no sharp cut-off; inactive = mostly above about 10%;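 also: 100% = mean of DMSO negative control wells on the same plate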); details: P. berghei liver stage in HepG2, luciferase luminescence, concentration not given here; parasite load remaining: stronger effect = lower value; viability: measured here: HepG2 viability without parasites
[19] = viability loss with induced miR-34 in A549 – imaging, A549 dox-inducible miR-34, nuclei and caspase counts, primary screen (AID 1347080;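 active = compounds whose cell count with miR-34 switched on is under 0.7 times the count with it off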); details: A549 miR-34 inducible, Hoechst nuclei count, 48 h
[20] = MELAS cybrid and Rieske KO viability enhancers – cell-based, MELAS cybrids, Rieske KO mouse fibroblasts, CellTiter-Glo, primary screen (AID 1508586;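 active = mean z-score across replicates of 1.96 or higher in either the MELAS or the Rieske mutant cell line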;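 also: z relative to plate mean and SD of compound and empty wells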); details: low glucose
[21] = measured here: epithelial PC-3E GFP cell survival
[22] = measured here: mesenchymal TEM4-18 mCherry cell survival
[23] = stronger effect = lower value, cell number ratio, induced over uninduced
[24] = measured here: relative caspase fold change +Dox/-Dox
[25] = measured here: total cells with miR-34 induction, stronger effect = lower value
[26] = measured here: total cells without miR-34 induction
[27] = MELAS cybrid survival, CellTiter-Glo 48 h, stronger effect = higher value
[28] = Rieske KO mouse fibroblast survival, CellTiter-Glo 72 h

Sequence of Mitogen-activated protein kinase 7 (Homo sapiens) (Q13164 whole entry, looked up, the tested form may be a part): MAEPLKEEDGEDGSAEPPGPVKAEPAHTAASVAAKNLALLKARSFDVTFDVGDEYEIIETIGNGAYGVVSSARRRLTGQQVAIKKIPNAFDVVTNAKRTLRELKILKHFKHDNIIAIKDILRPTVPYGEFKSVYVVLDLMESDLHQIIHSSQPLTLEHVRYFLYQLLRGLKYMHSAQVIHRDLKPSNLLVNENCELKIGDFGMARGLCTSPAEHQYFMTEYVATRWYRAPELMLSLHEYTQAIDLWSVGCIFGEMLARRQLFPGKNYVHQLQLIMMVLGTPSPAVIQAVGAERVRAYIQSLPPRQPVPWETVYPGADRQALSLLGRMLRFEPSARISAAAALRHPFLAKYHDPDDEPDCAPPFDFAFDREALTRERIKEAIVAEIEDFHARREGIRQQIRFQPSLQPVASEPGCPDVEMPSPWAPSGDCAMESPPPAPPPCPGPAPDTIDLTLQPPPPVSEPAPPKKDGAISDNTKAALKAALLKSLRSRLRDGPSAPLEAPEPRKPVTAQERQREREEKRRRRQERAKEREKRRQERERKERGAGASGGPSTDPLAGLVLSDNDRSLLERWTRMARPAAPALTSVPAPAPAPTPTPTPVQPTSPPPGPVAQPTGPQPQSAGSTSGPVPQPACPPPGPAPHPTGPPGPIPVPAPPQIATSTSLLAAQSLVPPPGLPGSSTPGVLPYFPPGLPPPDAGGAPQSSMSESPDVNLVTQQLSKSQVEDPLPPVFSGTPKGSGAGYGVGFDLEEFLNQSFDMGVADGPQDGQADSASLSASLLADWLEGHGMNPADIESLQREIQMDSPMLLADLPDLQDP
Sequence of Calcium-activated potassium channel subunit alpha-1 (Homo sapiens) + Leucine-rich repeat-containing protein 26 (Homo sapiens) (Q2I0M4 whole entry, looked up, one chain of several): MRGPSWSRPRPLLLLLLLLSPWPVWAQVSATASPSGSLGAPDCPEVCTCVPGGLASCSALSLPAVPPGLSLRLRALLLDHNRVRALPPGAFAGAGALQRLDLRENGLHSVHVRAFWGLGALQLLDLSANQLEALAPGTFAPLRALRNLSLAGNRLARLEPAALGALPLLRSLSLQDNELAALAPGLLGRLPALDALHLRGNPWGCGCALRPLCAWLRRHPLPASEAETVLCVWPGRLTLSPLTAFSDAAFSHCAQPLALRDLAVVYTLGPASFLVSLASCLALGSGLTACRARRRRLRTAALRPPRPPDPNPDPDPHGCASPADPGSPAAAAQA
Sequence of 6-phosphogluconate dehydrogenase, decarboxylating (Homo sapiens) (P52209 whole entry, looked up): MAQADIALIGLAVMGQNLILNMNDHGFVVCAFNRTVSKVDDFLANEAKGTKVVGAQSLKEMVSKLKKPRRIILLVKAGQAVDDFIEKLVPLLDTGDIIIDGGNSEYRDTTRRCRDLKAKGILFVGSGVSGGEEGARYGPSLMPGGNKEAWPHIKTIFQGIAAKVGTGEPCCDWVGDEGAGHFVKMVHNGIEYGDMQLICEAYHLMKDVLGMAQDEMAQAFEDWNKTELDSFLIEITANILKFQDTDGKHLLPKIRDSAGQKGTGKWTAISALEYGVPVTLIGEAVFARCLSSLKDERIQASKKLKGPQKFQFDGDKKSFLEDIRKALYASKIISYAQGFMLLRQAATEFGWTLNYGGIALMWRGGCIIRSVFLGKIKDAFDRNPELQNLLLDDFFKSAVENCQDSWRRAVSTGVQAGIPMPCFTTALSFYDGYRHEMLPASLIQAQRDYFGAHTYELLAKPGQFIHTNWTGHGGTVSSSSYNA

CCc1ccc(CCOc2ccc(CC3SC(=O)NC3=O)cc2)nc1 (stereo unspecified)
1.18: normalised cell number [7, 21]
active: viability ([8]; at 0.000305 µM, OCI-P5x cells, with rucaparib 20 µM, 100% = cells with rucaparib alone) 88.4% | viability ([8]; at 0.000305 µM, OCI-P5x cells, without rucaparib) 95.9% | viability ([8]; at 0.00122 µM, OCI-P5x cells, with rucaparib 20 µM, 100% = cells with rucaparib alone) 97.3%
1.27: normalised cell number [7, 22]
inactive: fluorescence ratio [1] 1.03 | inhibition [2] 0.4% | inhibition [3] 3.75% | fluorescence ratio [4] 0.9 | inhibition [5] 6.81% | mean signal [6] 259 | red/green cell ratio (normalised) [7] 1.07 | viability ([8]; at 0.000305 µM, OCI-C5x cells, with rucaparib 10 µM, 100% = cells with rucaparib alone) 119% | viability ([8]; at 0.000305 µM, OCI-C5x cells, without rucaparib) 118% | viability ([8]; at 0.00122 µM, OCI-C5x cells, with rucaparib 10 µM, 100% = cells with rucaparib alone) 120% | viability ([8]; at 0.00122 µM, OCI-C5x cells, without rucaparib) 116% | viability ([8]; at 0.00122 µM, OCI-P5x cells, without rucaparib) 100% | viability ([8]; at 0.00488 µM, OCI-C5x cells, with rucaparib 10 µM, 100% = cells with rucaparib alone) 108% | viability ([8]; at 0.00488 µM, OCI-C5x cells, without rucaparib) 126% | viability ([8]; at 0.00488 µM, OCI-P5x cells, with rucaparib 20 µM, 100% = cells with rucaparib alone) 102% | viability ([8]; at 0.00488 µM, OCI-P5x cells, without rucaparib) 105% | viability ([8]; at 0.0195 µM, OCI-C5x cells, with rucaparib 10 µM, 100% = cells with rucaparib alone) 120% | viability ([8]; at 0.0195 µM, OCI-C5x cells, without rucaparib) 126% | viability ([8]; at 0.0195 µM, OCI-P5x cells, with rucaparib 20 µM, 100% = cells with rucaparib alone) 105% | viability ([8]; at 0.0195 µM, OCI-P5x cells, without rucaparib) 104% | viability ([8]; at 0.0781 µM, OCI-C5x cells, with rucaparib 10 µM, 100% = cells with rucaparib alone) 124% | viability ([8]; at 0.0781 µM, OCI-C5x cells, without rucaparib) 113% | viability ([8]; at 0.0781 µM, OCI-P5x cells, with rucaparib 20 µM, 100% = cells with rucaparib alone) 101% | viability ([8]; at 0.0781 µM, OCI-P5x cells, without rucaparib) 110% | viability ([8]; at 0.313 µM, OCI-C5x cells, with rucaparib 10 µM, 100% = cells with rucaparib alone) 105% | viability ([8]; at 0.313 µM, OCI-C5x cells, without rucaparib) 115% | viability ([8]; at 0.313 µM, OCI-P5x cells, with rucaparib 20 µM, 100% = cells with rucaparib alone) 103% | viability ([8]; at 0.313 µM, OCI-P5x cells, without rucaparib) 113% | viability ([8]; at 1.25 µM, OCI-C5x cells, with rucaparib 10 µM, 100% = cells with rucaparib alone) 111% | viability ([8]; at 1.25 µM, OCI-C5x cells, without rucaparib) 123% | viability ([8]; at 1.25 µM, OCI-P5x cells, with rucaparib 20 µM, 100% = cells with rucaparib alone) 104% | viability ([8]; at 1.25 µM, OCI-P5x cells, without rucaparib) 118% | viability ([8]; at 5 µM, OCI-C5x cells, with rucaparib 10 µM, 100% = cells with rucaparib alone) 105% | viability ([8]; at 5 µM, OCI-C5x cells, without rucaparib) 123% | viability ([8]; at 5 µM, OCI-P5x cells, with rucaparib 20 µM, 100% = cells with rucaparib alone) 103% | viability ([8]; at 5 µM, OCI-P5x cells, without rucaparib) 111% | luciferase signal [9] 48 AU | z-score [10] 0.365 and 1.53 | log fold change Tl+ flux [11] 0.00439 | log fold change Tl+ flux [12] 0.0033 | log fold change Tl+ flux [13] 0.0296 | log fold change Tl+ flux [14] 0.0101 | log fold change Tl+ flux [15] -0.057 | log fold change Tl+ flux [16] -0.028 | log fold change Tl+ flux [17] -0.0196

COc1ccc(-c2c(OC)c3c(OC)c4c(cc3oc2=O)OC(C)(C)C=C4)cc1
inactive: inhibition [5] 5.26%

C/C=C(\C)C(=O)O[C@@H]1[C@@H]2C=C3[C@@H]4CC(=O)O[C@@H](C5=CC(O)OC5=O)[C@]4(C)CC[C@@H]3[C@@](C)(C2=O)[C@@H]([C@@H](O)C(=O)OC)C1(C)C (stereo partly specified)
inactive: inhibition [5] 0.726%

Cc1cccc(C)c1NC(=O)C1CCCCN1C (stereo unspecified)
inactive: parasite load remaining [18] 174% and 77.7% and 69.1% | fluorescence ratio [1] 0.96 | inhibition [2] -2.84% | inhibition [3] 1.97% | fluorescence ratio [4] 0.95 | inhibition [5] 10.7% | mean signal [6] 253 | red/green cell ratio (normalised) [7] 1.21 | fold change [19, 23] 0.977 and 0.928 and 0.875 | z-score [20, 27] -0.27 and -0.937 | luciferase signal [9] 68 AU | z-score [10] 0.56 | log fold change Tl+ flux [11] 0.0251 | log fold change Tl+ flux [12] 0.0319 | log fold change Tl+ flux [13] 0.00729 | log fold change Tl+ flux [14] 0.0131 | log fold change Tl+ flux [15] -0.0395 | log fold change Tl+ flux [16] -0.0108 | log fold change Tl+ flux [17] 0.00999
1.53 and 0.775 and 2.13: fold change [19, 24]
8050 and 8030 and 11600: cell count [19, 25]
85.7% and 198% and 72.6%: viability [18]
8240 and 8660 and 13200: cell count [19, 26]
-0.166 and -1.35: z-score [20, 28]
1.19: normalised cell number [7, 21]
1.44: normalised cell number [7, 22]

CC(=O)C1CCC2C3CC=C4CC(O)CCC4(C)C3CCC12C (stereo unspecified)
inactive: inhibition [5] -15.3%

CC(=O)N[C@H]1[C@H]([C@H](O)[C@H](O)CO)O[C@](O)(C(=O)O)C[C@@H]1O
inactive: inhibition [5] -6.71%

CNC(C)[C@@H]1CC[C@@H](N)[C@@H](OC2C(O)[C@@H](OC3OC[C@](C)(O)C(NC)[C@H]3O)[C@H](N)C[C@@H]2N)O1 (stereo partly specified)
inactive: inhibition [5] 1.04%

CS(=O)(=O)c1ccc(C2=C(c3ccccc3)C(=O)OC2)cc1
0.92: normalised cell number [7, 22]
inactive: fluorescence ratio [1] 1.03 | inhibition [2] 3.56% | inhibition [3] 1.44% | fluorescence ratio [4] 0.97 | inhibition [5] -26.3% | mean signal [6] 215 | red/green cell ratio (normalised) [7] 0.98 | z-score [20, 27] -0.068 and 0.18 and -0.373 | luciferase signal [9] 192 AU | z-score [10] 0.26 and 0.525 | log fold change Tl+ flux [11] 0.0227 | log fold change Tl+ flux [12] 0.00163 | log fold change Tl+ flux [13] 0.00326 | log fold change Tl+ flux [14] 0.022 | log fold change Tl+ flux [15] -0.068 | log fold change Tl+ flux [16] 0.023 | log fold change Tl+ flux [17] 0.00437
0.93: normalised cell number [7, 21]
-0.00526 and -0.204 and -0.438: z-score [20, 28]

O=[N+]([O-])c1cccc2cn[nH]c12
inactive: parasite load remaining [18] 55.2% | fluorescence ratio [1] 0.99 | inhibition [2] 1.53% | inhibition [3] -2.76% | fluorescence ratio [4] 0.97 | inhibition [5] -14.4% | mean signal [6] 242 | red/green cell ratio (normalised) [7] 0.79 | fold change [19, 23] 1.03 and 0.867 and 0.91 | z-score [10] 0.295 and 0.3 and -0.14 | log fold change Tl+ flux [11] 0.0311 | log fold change Tl+ flux [12] 0.0616 | log fold change Tl+ flux [13] -0.000818 | log fold change Tl+ flux [14] 0.0381 | log fold change Tl+ flux [15] -0.025 | log fold change Tl+ flux [16] -0.0288 | log fold change Tl+ flux [17] 0.0285
10200 and 8750 and 8260: cell count [19, 25]
68.7%: viability [18]
0.865 and 1.54 and 0.678: fold change [19, 24]
1.13: normalised cell number [7, 22]
9850 and 10100 and 9080: cell count [19, 26]
1.44: normalised cell number [7, 21]

COc1ccc(-c2cc(=O)c3c(O)cc(O[C@H]4O[C@H](CO[C@@H]5O[C@@H](C)[C@H](O)[C@@H](O)[C@H]5O)[C@@H](O)[C@H](O)[C@H]4O)cc3o2)cc1
inactive: inhibition [5] 17.5%

OC[C@H]1O[C@@H](O[C@H]2[C@H](O)[C@@H](O)[C@H](O)O[C@@H]2CO)[C@H](O)[C@@H](O)[C@@H]1O
inactive: inhibition [5] -3.99%

From PubChem BioAssay
